HPGD block – inhibitors of human 15-hydroxyprostaglandin dehydrogenase (HPGD). P15428. purified HPGD, NADH fluorescence kinetic, PGE2 substrate. Potency, µM, without a hit: at the highest dose activity change, negative = inhibition, hits mostly inhibitors. actives 4.3% (n = 150,000). AID 894; active means well fitted inhibition curve with a large enough effect, not every such curve was filed as active; inconclusive means small, poorly fitted or top-dose-only effect, or another doubt; inactive means no such curve, though single readings can be large or run the other way
Target sequence (P15428 whole entry, looked up): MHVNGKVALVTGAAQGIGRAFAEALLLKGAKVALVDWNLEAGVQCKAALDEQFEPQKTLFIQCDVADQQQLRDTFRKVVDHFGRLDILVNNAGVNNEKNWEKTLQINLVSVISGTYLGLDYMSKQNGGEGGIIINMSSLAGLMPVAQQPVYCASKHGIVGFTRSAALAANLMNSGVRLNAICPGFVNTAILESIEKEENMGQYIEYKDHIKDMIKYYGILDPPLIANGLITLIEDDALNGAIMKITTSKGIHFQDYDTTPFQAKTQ
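NADH formation kinetics: reaction with 30 uM PGE2 and 1 mM NAD+ (final), 20 nM enzyme, Tris-HCl pH 8 with Tween 20, after 15 min compound preincubation at room temperature. Fluorescence change, last versus first of five reads.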
Tau fluor counter – counter-screen for tau fibril formation inhibitors | actives 0.93% (n = 280,000) | tau K18 P301L Alexa594 fluorescence, heparin fibrillization | AID 1463 | Potency, µM (titrated, usually from 57.7 µM), for inactives: top-dose activity change, negative = decrease; further: nearly all actives have a fitted effect of over 55% in size
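Human K18 P301L tau (15 uM unlabeled plus 0.24 uM Alexa 594-labeled, final) in 100 mM sodium acetate pH 7 was mixed with compound and 20 uM heparin and incubated 6 hr at 37 C.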
NPSR antag – blocks cAMP signaling of the human neuropeptide S receptor; Q6W5P4; AID 1461; CHO-NPSR cells, cAMP TR-FRET, antagonist mode; Potency, µM (doses to about 38.3 µM), without a hit: top-dose activity change, negative = inhibition, hits mostly inhibitors; actives 1% (n = 220,000); further: nearly all actives have a fitted effect of over 50% in size
ALDH1A1 inh – ALDH1A1 (human) enzyme inhibition; P00352; Purified ALDH1A1, NADH fluorescence, propionaldehyde substrate; Potency, µM (series often up to 75.3 µM), for the others: at the highest dose activity, negative = inhibition, usual class: inhibitors; actives 7.3% (n = 220,000); AID 1030; active means well fitted inhibition curve with a large enough effect, not every such curve was filed as active; inconclusive means small, poorly fitted or top-dose-only effect, or another doubt; inactive means no such curve, though single readings can be large or run the other way;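 further: plate controls were no enzyme wells and a reference inhibitor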
Tau fibril FP – inhibitors of human tau fibril formation; P10636; K18 P301L tau heparin fibrillization, Alexa594 FP, 6 h; Potency, µM (highest dose often 57.7 µM), for the others: at the top dose activity, negative = inhibition, hits mostly inhibitors; actives 0.39% (n = 280,000); further: nearly all actives have a fitted effect of over 55% in size
Target sequence (P10636 561-689 P618L limits assumed): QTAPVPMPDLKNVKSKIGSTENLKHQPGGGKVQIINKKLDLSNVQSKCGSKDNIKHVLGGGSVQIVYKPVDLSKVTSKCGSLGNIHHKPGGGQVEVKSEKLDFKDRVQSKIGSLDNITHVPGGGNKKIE
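Recombinant K18 P301L […], labeled with Alexa 594 at 0.24 uM over 15 uM unlabeled; heparin inducer 20 uM final; 37 C, 6 hr; FP endpoint.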
Tau fibril ThT – tau fibrillization inhibition (ThT binding). recombinant tau K18 P301L, heparin-induced fibrillization, ThT fluorescence. AID 1460. actives 2.1% (n = 270,000). P10636. Potency, µM (top dose mostly 57.4 µM), for the others: at the top dose activity, negative = inhibition, actives largely listed as inhibitors; further: nearly all actives have a fitted effect of over 55% in size
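ThT emission at 510 nm, taken 1 hr after adding 30 uM dye, quantifies aggregates formed when 20 uM heparin acts on human tau K18 P301L for 6 hr at 37 C.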
Active calls of the source: *; ? = inconclusive; . = not tested or not shown; [ ] = remark or other dose. Only some compounds are listed: those with a hit (about 9.5% of all), similar ones and a draw of the others. Unless noted, the call rests on the fitted dose curve; in most records, active means well fitted curve in the direction sought with a large enough effect; inconclusive means small, poorly fitted or top-dose-only effect, or another doubt; inactive means no such curve, though single readings can be large; an effect the other way counts as inactive or inconclusive. Unless noted, on the % scale 0 is the no-effect control and ±100 the full control effect; potency means the concentration at half of the fitted maximal effect.

SMILES	HPGD block	Tau fluor counter	NPSR antag	ALDH1A1 inh	Tau fibril FP	Tau fibril ThT
O=C1c2ccccc2CN1CCNC(=S)NC1CCCCC1	.	-12%	-4%	5%	-4%	-5%
COc1cc(NC(=O)CN2C(=O)COc3ccc(S(=O)(=O)NC4CCCC4)cc32)cc(OC)c1	.	-23%	.	.	?	-3%
C=CCC(O)c1ccccc1 (centres undefined)	-7%	-1%	.	8%	2%	-2%
Cc1c(NC(=O)Nc2ccccc2C(F)(F)F)sc2nc3n(c(=O)c12)CCC(C)CC3 (centres undefined)	.	13µM*[quencher]	.	.	?	-18%
CCOc1ccc(N2CSC3=C(C#N)C(c4ccco4)CC(=O)N3C2)cc1 (centres undefined)	10µM*	?	?	4.5µM*	?	14µM*
Cc1ccc2c(CSc3nc4nc(C)cc(C)n4n3)cc(=O)oc2c1	.	-2%	10µM*	3%	6%	-11%
COc1ccccc1OCCn1cc(/C=N/NC(=O)c2ccncc2)c2ccccc21	.	13µM*[quencher]	-14%	.	?	?
CC(=O)Oc1cccc(N2C(=O)c3ccc(C(=O)Nc4cccnc4)cc3C2=O)c1	.	-10%	-7%	18µM*	-15%	-13%
Cc1noc(/C=C/N(C)C)c1S(=O)(=O)N(C)CC(=O)N1CCc2ccccc21	-5%	-12%	-6%[46.1 µM]	3%	12%	-17%
COc1ccc(C2=NN(C(=S)Nc3ccccc3)C(c3ccccc3)C2)cc1 (centres undefined)	-23%	-19%	-17%	13µM*	-9%	1%
COC(=O)c1ccc(-n2c(C)cc(C(=O)CCl)c2C)cc1	.	5%	3%	0.45µM*	?	?
CCOC(=O)C1=C(Cc2ccc(C)cc2)C(=O)c2ccccc2C1=O	13µM*	?	10µM*	?	35µM*	16µM*
COc1ccc(CC(=O)Nc2ccc(C(=O)Nc3ccccc3C(=O)O)cc2)cc1OC	-16%	-6%	15%	28µM*	2%	-1%
CCc1ccc(NC(=O)C2CCN(S(=O)(=O)c3c(C)noc3/C=C\c3ccc(OC)cc3)CC2)cc1	.	-8%	.	.	?	5%
Cc1nc(Nc2ccccc2)sc1C(=O)Nc1ccccc1	.	?	38%	-6%	14%	?
Cc1ccc(C(=O)N2CCCCC2CCN2CCCCC2)cc1 (centres undefined)	.	-4%	.	.	-5%	0%
COC(=O)[C@@]1(Cc2ccc(F)cc2)[C@H]2c3cc(C(=O)N(C)C)n(Cc4ccc(C)o4)c3C[C@H]2CN1C(=O)c1ccccc1	18µM*	-10%	.	-8%	-8%	?
Oc1ccccc1/C=N/Nc1ccccc1	?	25µM*[quencher]	34%	?	18%	?
CCOC(=O)C(C)Sc1nc(-c2ccccc2Cl)cc(-c2ccccc2)c1C#N (centres undefined)	.	-19%	.	.	-11%	-7%
CCOC(=O)CCS(=O)(=O)c1nc(-c2ccccc2)cc(C(F)(F)F)n1	16µM*	4%	7.9µM*	-19%	1%	-1%
Cc1ccc(O)c(Sc2cc(C)ccc2O)c1	16µM*	?	-2%[46.1 µM]	-3%	11%	-19%
CC(=O)Nc1c(C)ccc(S(N)(=O)=O)c1C	.	-1%	-9%	20%	3%	-1%
C[C@@H]1C(=O)O[C@@H]2C[C@]34[C@H]5C[C@@H](C(C)(C)C)[C@@]36[C@@H](OC(=O)[C@@H]6O)O[C@@]4(C(=O)O5)[C@@]12O	1%	.	.	2%[20.9 µM]	.	.
Cc1ccccc1NC(=O)C1CC(=O)N(Cc2ccccc2)C1 (centres undefined)	.	0%	1%	1%	-4%	-5%
O=C(c1ccc(-n2cccc2)cc1)N1CCCCC1	.	-2%	5%	32µM*	-5%	-7%
SMILES	HPGD block	Tau fluor counter	NPSR antag	ALDH1A1 inh	Tau fibril FP	Tau fibril ThT
COc1ccc(OC)c([C@@H]2Nc3ccc(C(=O)O)cc3[C@@H]3C=CC[C@@H]32)c1	.	-11%	.	.	5%	?
Cc1ccc(NC(=O)CN2C(=O)S/C(=C\c3ccc(-c4cccc(C(=O)O)c4C)o3)C2=O)cc1C	.	-1%	-41%	-15%	-7%	?
Cc1[nH]c(C(=O)N/N=C/c2ccc(N(C)C)cc2)c(C)c1C(=O)N/N=C/c1ccc(N(C)C)cc1	.	?	-17%	?	0%	2.2µM*
COc1ccc(NC(=O)C2CCCN(c3nnc(C)c4c(C)n(-c5ccccc5)nc34)C2)cc1Cl (centres undefined)	.	-17%	.	.	-1%	-13%
O=C1CN(C(=O)CSc2nc3cc(Cl)ccc3c(=O)n2Cc2ccccc2)c2ccccc2N1	-17%	-26%	-35%	7.9µM*	-12%	-3%
O=C(c1ccc(Cl)cc1)c1cnc(Nc2ccccc2Cl)s1	-23%	-21%	-20%[46.1 µM]	-3%	-9%	-15%
C/C(=N/Nc1ccc(F)cc1)c1ccc(Cl)s1	-18%	14µM*[quencher]	-1%[46.1 µM]	?	7%	?
O=C(c1ccc([N+](=O)[O-])cc1[N+](=O)[O-])N1CCCC1	.	9%	-8%	-2%	?	5%
Cc1cc(C(c2ccc(C)o2)c2ccc(C)o2)c(O)c([N+](=O)[O-])c1	-16%	-26%	-14%[46.1 µM]	?	-6%	?
CN1CCN(c2nc(-c3cccnc3)nc3ccccc23)CC1	-13%	5%	13%[46.1 µM]	-1%	4%	4%
CCC(C)N1C(=O)S/C(=C/c2ccc(N3CCOCC3)cc2C)C1=O (centres undefined)	-2%	?	-5%	10µM*	?	?
O=C(CSc1nc2[nH]ncc2c(=O)n1-c1ccccc1Cl)N1CCCC1	.	-8%	21%	32µM*	-2%	-9%
COc1ccc(C)cc1NCC(=O)Nc1ccc(C(C)(C)C)cc1	.	?	-16%[46.1 µM]	?	?	-12%
O=C(/C=C/NNC(=O)c1ccccc1)c1ccccc1	-29%	-15%	-19%[46.1 µM]	-9%	8%	?
CNc1sc(C(=O)c2cccs2)c(N)c1-c1nc2ccccc2s1	16µM*	11µM*[quencher]	3.2µM*	1.8µM*	32µM*	7.9µM*
CCC(Sc1nnc2c3ccccc3n(CC)c2n1)C(=O)Nc1sc2c(c1C#N)CCCC2 (centres undefined)	-29%	-24%	-19%[46.1 µM]	18µM*	-9%	?
O=[N+]([O-])c1ccc2nc(-c3ccccc3)oc2c1	.	-17%	2%	?	-15%	?
CC(=O)c1sc(Nc2nc(C)cc(C)n2)nc1C	14µM*	2%	18%[46.1 µM]	0.89µM*	1%	-4%
Oc1ccc(/C=N/Nc2cc(N3CCCC3)nc(N3CCCC3)n2)cc1	-26%	18µM*[quencher]	-24%[46.1 µM]	9%	3%	?
CC1=C(C(=O)NCc2ccccc2)C(c2cccs2)NC(=S)N1 (centres undefined)	.	2%	-4%	?	2%	3%
O=C(COc1ccc(Cl)cc1)NCc1nnc(SCC(=O)N2CCCc3ccccc32)o1	-9%	-8%	-17%[46.1 µM]	?	-9%	-6%

Screens (PubChem)
